Assay [1] deals with T1, Ephrin type-B receptor 2 (Homo sapiens) (UniProt P29323).
T1 sequence (whole entry): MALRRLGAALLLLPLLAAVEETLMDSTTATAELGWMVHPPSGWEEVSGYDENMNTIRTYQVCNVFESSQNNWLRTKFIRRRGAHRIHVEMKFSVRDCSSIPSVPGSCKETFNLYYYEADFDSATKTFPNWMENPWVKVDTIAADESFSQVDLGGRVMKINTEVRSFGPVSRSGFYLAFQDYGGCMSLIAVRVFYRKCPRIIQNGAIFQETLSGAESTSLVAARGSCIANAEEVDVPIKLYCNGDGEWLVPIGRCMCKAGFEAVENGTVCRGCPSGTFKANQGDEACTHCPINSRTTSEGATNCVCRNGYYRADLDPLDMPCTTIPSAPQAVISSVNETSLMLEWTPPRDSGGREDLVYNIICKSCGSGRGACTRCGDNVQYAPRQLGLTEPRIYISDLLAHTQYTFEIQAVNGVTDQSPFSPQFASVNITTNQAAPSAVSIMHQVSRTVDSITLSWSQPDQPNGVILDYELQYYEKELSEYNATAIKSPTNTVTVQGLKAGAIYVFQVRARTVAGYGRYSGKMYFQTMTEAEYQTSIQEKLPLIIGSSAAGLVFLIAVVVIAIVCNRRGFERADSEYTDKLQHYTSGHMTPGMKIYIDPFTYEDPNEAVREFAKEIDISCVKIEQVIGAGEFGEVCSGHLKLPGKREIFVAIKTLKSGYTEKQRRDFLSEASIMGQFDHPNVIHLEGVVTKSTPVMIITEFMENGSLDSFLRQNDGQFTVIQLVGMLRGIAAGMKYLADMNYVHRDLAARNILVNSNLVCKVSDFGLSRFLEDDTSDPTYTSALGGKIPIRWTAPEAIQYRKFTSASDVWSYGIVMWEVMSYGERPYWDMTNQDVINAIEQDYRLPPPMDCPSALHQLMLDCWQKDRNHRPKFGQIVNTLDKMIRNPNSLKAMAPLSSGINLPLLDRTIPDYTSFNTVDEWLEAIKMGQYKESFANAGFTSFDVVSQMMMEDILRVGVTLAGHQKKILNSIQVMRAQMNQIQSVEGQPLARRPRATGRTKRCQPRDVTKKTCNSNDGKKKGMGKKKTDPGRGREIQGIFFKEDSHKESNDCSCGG
To be noted: at 1 µM.

Assay [2] has as its target T2, Ephrin type-B receptor 3 (Homo sapiens) (UniProt P54753).
T2 sequence (whole entry): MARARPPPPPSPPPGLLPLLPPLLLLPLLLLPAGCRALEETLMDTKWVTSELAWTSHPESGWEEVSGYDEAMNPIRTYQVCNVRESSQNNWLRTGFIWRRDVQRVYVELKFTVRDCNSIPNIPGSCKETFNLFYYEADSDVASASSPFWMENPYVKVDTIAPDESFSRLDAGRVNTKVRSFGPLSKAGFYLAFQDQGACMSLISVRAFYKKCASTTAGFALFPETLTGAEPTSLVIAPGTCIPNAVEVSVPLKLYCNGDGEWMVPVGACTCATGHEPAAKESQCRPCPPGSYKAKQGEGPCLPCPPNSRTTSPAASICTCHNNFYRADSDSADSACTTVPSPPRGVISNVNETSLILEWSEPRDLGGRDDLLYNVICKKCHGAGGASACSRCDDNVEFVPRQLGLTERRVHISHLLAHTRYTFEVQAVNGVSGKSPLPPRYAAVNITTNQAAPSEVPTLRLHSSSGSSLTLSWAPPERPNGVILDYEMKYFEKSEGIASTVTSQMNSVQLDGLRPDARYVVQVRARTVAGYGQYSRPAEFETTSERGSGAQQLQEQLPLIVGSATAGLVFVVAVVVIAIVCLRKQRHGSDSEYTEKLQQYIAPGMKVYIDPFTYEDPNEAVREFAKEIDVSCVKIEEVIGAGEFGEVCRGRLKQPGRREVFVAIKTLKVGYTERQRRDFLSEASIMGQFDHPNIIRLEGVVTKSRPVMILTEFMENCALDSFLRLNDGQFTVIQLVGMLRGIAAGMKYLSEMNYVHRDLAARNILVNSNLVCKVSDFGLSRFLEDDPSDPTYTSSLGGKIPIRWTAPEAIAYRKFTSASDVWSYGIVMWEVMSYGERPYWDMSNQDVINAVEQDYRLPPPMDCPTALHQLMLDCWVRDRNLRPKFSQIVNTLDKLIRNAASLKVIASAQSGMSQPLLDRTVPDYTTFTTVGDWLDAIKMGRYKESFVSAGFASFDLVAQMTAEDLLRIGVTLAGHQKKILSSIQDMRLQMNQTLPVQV
The settings on record: at 0.1 µM.

Assay [3] has as its target T2, Ephrin type-B receptor 3 (Homo sapiens). The settings on record: at 1 µM.
Assay [4] concerns the target T3, Ephrin type-B receptor 4 (Homo sapiens) (UniProt P54760).
T3 sequence (whole entry): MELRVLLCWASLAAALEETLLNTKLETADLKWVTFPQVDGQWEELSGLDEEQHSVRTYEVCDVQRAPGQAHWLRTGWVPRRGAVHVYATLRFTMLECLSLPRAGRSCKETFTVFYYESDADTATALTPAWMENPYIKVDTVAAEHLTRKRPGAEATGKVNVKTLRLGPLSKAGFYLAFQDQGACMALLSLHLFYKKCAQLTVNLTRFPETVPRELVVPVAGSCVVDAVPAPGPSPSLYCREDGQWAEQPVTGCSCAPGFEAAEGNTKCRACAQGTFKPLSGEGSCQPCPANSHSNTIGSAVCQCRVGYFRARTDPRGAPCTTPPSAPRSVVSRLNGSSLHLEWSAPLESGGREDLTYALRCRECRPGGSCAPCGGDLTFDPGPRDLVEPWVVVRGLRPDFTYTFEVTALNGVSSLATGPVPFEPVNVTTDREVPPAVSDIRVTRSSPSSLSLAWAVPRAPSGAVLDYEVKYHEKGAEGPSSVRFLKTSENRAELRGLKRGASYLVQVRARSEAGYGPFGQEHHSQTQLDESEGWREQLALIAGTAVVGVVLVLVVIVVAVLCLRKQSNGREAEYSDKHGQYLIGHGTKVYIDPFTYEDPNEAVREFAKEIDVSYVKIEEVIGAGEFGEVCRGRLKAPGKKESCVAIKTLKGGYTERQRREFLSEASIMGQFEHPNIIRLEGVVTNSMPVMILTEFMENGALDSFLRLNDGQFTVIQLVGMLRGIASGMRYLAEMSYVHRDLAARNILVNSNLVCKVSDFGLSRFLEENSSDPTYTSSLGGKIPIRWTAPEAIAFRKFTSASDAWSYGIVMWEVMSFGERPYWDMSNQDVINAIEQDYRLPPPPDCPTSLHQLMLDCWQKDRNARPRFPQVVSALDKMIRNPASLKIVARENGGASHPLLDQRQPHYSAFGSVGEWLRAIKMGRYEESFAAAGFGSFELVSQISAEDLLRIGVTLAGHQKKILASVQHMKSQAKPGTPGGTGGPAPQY
The settings on record: at 0.1 µM.

In assay [5] the target is T3, Ephrin type-B receptor 4 (Homo sapiens). The settings on record: at 1 µM.
Assay [6] has as its target Receptor tyrosine-protein kinase erbB-2 (Homo sapiens) (UniProt P04626). The settings on record: at 0.1 µM.
The target is the same in assay [7]. The settings on record: at 1 µM.
Assay [8] concerns the target Receptor tyrosine-protein kinase erbB-4 (Homo sapiens) (UniProt Q15303). To be noted: at 0.1 µM.
Assay [9] has the same target. To be noted: at 1 µM.
Assay [10] concerns the target Tyrosine-protein kinase Fer (Homo sapiens) (UniProt P16591). The settings on record: at 0.1 µM.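 Further: reported figures are averaged percent inhibition of FER.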

Receptor tyrosine-protein kinase erbB-4 (Homo sapiens), sequence (Q15303 whole entry): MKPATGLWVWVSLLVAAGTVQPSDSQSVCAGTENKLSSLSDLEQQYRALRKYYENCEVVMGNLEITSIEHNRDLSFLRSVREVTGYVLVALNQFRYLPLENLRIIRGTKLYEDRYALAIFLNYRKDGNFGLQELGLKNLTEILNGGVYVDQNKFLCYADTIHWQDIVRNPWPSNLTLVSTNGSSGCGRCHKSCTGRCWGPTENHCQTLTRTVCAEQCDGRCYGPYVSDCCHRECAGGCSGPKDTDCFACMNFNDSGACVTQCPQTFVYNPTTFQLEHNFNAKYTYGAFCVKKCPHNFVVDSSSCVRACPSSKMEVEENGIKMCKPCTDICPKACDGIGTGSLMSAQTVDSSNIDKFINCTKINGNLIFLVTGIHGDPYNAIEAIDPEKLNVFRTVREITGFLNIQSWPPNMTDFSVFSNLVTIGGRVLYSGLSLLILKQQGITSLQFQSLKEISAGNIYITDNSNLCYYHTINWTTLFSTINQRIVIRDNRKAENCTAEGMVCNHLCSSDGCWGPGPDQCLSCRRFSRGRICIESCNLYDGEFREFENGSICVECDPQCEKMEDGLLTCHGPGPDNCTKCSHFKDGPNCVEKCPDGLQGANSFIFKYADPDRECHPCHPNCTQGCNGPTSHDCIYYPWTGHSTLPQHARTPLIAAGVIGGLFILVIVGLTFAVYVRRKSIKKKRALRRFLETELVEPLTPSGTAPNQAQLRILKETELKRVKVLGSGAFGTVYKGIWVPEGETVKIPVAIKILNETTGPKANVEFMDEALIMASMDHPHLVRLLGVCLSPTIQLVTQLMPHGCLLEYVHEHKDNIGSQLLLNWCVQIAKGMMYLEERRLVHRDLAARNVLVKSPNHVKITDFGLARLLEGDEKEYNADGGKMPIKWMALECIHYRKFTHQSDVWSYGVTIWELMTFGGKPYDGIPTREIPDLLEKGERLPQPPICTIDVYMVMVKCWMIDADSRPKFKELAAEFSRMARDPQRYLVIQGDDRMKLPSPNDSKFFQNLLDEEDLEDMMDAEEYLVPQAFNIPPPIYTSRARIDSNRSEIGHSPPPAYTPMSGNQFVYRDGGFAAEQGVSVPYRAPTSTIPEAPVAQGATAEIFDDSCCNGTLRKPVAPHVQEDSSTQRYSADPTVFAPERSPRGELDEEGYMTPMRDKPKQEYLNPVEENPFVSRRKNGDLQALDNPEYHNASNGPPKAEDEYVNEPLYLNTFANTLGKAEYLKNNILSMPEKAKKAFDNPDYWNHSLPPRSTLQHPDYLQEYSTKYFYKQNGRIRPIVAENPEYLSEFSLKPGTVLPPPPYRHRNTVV
Receptor tyrosine-protein kinase erbB-2 (Homo sapiens), sequence (P04626 whole entry): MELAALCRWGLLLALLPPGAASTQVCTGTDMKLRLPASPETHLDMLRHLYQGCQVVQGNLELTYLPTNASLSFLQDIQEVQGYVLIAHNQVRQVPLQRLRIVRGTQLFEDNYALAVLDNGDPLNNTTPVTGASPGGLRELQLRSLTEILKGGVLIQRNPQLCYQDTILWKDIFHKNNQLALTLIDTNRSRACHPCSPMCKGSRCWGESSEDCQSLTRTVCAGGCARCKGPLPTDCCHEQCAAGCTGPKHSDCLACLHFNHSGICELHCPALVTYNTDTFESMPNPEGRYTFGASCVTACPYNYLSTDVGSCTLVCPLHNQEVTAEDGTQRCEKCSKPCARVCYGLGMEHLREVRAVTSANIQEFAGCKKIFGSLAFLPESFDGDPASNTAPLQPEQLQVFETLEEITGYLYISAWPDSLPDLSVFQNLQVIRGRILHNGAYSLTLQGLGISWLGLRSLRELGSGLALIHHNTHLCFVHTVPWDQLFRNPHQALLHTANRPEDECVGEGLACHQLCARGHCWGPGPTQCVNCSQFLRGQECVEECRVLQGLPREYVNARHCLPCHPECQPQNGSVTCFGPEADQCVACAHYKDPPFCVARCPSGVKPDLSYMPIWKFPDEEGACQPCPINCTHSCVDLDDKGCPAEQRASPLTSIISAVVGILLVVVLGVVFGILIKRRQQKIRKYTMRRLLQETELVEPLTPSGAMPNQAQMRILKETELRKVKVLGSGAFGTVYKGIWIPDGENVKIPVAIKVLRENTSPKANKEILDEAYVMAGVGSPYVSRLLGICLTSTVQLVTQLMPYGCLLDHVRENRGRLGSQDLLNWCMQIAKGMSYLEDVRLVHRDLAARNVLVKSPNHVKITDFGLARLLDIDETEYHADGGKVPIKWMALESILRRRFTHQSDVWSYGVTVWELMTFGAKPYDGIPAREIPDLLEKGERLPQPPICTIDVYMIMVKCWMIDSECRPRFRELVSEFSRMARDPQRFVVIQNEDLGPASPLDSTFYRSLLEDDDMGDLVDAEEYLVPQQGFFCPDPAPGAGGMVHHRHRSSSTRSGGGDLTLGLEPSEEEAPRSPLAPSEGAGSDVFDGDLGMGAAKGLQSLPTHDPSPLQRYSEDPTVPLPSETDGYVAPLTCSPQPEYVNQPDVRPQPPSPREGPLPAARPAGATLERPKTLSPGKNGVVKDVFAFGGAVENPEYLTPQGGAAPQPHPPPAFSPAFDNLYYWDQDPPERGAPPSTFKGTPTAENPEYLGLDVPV
Tyrosine-protein kinase Fer (Homo sapiens), sequence (P16591 whole entry, looked up): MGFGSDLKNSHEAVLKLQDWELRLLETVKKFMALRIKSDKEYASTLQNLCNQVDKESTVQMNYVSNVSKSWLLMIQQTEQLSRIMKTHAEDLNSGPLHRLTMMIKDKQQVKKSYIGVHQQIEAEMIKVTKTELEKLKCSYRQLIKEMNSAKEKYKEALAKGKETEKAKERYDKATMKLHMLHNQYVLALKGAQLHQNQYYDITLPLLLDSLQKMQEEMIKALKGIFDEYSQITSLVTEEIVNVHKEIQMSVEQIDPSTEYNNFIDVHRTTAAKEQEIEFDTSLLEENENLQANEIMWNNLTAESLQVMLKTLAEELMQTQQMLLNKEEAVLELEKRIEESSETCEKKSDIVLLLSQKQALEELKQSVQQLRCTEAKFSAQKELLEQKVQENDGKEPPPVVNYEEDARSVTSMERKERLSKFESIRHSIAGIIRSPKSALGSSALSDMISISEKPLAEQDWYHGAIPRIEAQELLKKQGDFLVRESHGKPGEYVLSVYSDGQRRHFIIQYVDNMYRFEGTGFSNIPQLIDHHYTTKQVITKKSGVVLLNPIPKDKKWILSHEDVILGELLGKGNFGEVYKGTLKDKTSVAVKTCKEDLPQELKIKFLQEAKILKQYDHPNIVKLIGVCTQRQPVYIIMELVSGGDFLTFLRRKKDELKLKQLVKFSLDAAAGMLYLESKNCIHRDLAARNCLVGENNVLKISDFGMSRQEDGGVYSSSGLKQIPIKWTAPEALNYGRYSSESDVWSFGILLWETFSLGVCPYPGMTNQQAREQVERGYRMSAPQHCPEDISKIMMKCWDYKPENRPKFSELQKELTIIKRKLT

Turning to `NC(=O)c1cccc(Nc2nccc(Nc3cccc4[nH]ncc34)n2)c1`, the inhibition in [1] is 77.8%; in assay [2] it was -3.41%; in [3], 4.33%; in [4], 22.2%; in [5], 72.1%; in [6], -4.62%. Also, the inhibition in [7] is 2.08%; in assay [8] it was -6.41%; in assay [9] it was -1.88%; in assay [10] it was 3.13%.
Take `CC(C)=Cc1cccc2c1/C(=N/Nc1ccc(S(N)(=O)=O)cc1)C(=O)N2`: the inhibition was 5.84% in [1]; 2.65% in assay [2]; -0.21% in assay [3]; 1.72% in assay [4]; 2.38% in assay [5]; 0.59% in [6]. Also, the inhibition in [7] turned out to be 4.72%; in assay [8], 5.98%; in [9] it was 4.74%; in assay [10] it was 3.57%.
As to `CS(=O)(=O)CCNCc1ccc(-c2ccc3ncnc(Nc4ccc(OCc5ccccc5)c(Cl)c4)c3c2)o1`, the inhibition in [1] was 11.5%; in assay [2], -0.46%; in [3], 2.9%; in assay [4] it was 1.93%; in [5], 2.4%; in assay [6] it was 21.5%. Besides, the inhibition in [7] amounted to 69.5%; in assay [8], 59.8%; in [9], 88.1%; in assay [10], 4.02%.
For the molecule `CC(=O)Nc1cccc(C#Cc2cncnc2Nc2ccc(OCc3cccc(F)c3)c(Cl)c2)n1`, the inhibition is 4.49% in [1]; -4.13% in [2]; -1.83% in [3]; -0.8% in assay [4]; 0.82% in assay [5]; 1.84% in [6]. For the same molecule, the inhibition in assay [7] was 0.35%; in [8], 18.5%; in assay [9], 62.8%; in [10], -0.09%.
On to `CS(=O)(=O)CCNCc1ccc(-c2ccc3ncnc(Nc4ccc(OCc5cccc(F)c5)c(C(F)(F)F)c4)c3c2)o1`, for which the inhibition in [1] amounted to 4.49%; in [2], 6.25%; in [3], 3.96%; in assay [4] it was 2.87%; in assay [5], 0.47%; in assay [6], 3.41%. Also, the inhibition came out at 7.46% in assay [7], 8.49% in [8], 16.9% in assay [9] and 4.27% in [10].
As for `COC(=O)Nc1nc2cc(Oc3ccc(NC(=O)Nc4cccc(C(=O)O)c4)cc3)ccc2[nH]1`, the inhibition in assay [1] is 3.77%; in [2], -0.56%; in assay [3], -3.97%; in [4], -2.57%; in assay [5], -4.05%; in [6], -0.03%. The inhibition was 3.5% in assay [7], 2.52% in assay [8], 0.22% in assay [9] and -1.22% in [10].
For the molecule `COc1ccc(-c2ccncc2)cc1C(N)=O`, the inhibition was 8.22% in assay [1]; 3.97% in [2]; 3.63% in assay [3]; 1% in [4]; 2.03% in [5]; 1.06% in [6]. For the same molecule, the inhibition in [7] amounted to 2.95%; in assay [8] it was 6.21%; in assay [9], 12.3%; in [10] it was 4.03%.
Consider `N#Cc1c(NC(=O)c2cccc3ccccc23)sc2c1CCCC2`, for which the inhibition in assay [1] came out at 6.91%; in assay [2] it was 5.39%; in [3], 3.56%; in [4], 3.79%; in assay [5] it was 3.28%; in assay [6], 1.65%. Also, the inhibition is -0.24% in assay [7], 6.37% in assay [8], 8.55% in [9] and 2.88% in [10].
